Laboratory results taken from the supplement of paper PMC3334620.
The full ranking holds about 33,000 sequences; the median of “E-score (-0.5 to 0.5)” is about -0.043, and the highest 2% start at about 0.37. For the sample, the highest values were picked, then their nearest neighbours and some sequences at random.

target: T1, Upc2 (UniProt Q12151); assay: PBM E-score (8-mer binding enrichment) (E-score (-0.5 to 0.5)); higher = stronger / more preferred TF binding; conditions: protein concentration: 200 nM; construct: GST-full length
T1 sequence: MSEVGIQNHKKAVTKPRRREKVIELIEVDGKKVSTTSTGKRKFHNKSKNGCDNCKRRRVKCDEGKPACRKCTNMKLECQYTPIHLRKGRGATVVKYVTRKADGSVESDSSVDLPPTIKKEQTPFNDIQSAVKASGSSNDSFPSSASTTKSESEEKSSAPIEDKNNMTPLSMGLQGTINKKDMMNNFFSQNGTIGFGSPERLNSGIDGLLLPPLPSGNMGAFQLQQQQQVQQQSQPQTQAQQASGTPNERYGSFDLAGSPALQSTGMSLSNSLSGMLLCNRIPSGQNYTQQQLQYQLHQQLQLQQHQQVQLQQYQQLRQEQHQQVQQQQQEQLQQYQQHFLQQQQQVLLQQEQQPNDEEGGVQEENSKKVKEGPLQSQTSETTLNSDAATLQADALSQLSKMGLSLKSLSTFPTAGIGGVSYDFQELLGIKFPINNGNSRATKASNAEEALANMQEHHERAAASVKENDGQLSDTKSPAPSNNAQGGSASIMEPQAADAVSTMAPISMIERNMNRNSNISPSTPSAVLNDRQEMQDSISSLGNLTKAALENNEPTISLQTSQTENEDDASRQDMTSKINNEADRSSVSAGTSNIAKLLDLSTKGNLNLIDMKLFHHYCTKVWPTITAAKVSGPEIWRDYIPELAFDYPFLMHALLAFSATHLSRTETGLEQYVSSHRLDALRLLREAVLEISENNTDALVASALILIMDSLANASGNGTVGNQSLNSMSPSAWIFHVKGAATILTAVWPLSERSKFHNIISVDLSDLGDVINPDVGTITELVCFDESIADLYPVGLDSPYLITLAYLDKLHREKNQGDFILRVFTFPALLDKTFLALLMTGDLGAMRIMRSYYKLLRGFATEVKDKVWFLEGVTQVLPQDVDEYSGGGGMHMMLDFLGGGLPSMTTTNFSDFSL
Procedure: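 Universal 'all 10-mer' protein binding microarrays (Agilent AMADID 015681) probed with GST-tagged S. cerevisiae TFs (full-length or DBD) made by in vitro transcription/translation (PURExpress), about 100-200 nM. Bound TF was detected with fluorescent anti-GST. Each ungapped 8-mer (which stands for itself and its reverse complement) is scored by the PBM enrichment score (E-score), a modified Wilcoxon-Mann-Whitney statistic from -0.5 to +0.5, computed with the Universal PBM Analysis Suite. Scale: above 0.35 generally sequence-specific binding.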

Row | Sequence | PBM E-score
1 | ATCGTTAG | 0.239
2 | CCGTGGCC | -0.206
3 | CAACGAGA | 0.314
4 | GTAGGAAC | 0.13
5 | CGCAGCCC | -0.0774
6 | AGCGTGAA | -0.0302
7 | GATATGGA | 0.047
8 | CAAATCTG | -0.272
9 | AAGCTAGA | -0.166
10 | GTAACCGA | 0.322
11 | CGAAACGA | 0.447
12 | ATCAATCA | 0.0322
13 | GATCTCTA | -0.0508
14 | AGACGATC | -0.0293
15 | ATATCTAC | 0.0208
16 | ATAAGCGA | 0.347
17 | CGTAAAGA | 0.412
18 | CTAATTCA | -0.0938
19 | GTCGCATA | 0.375
20 | ACGAGTCT | 0.293
21 | GCCAAACA | -0.0676
22 | GCGAGTTA | 0.116
23 | CTCGCCCA | -0.102
24 | GAGCACAA | -0.0319
25 | AGTTCGTG | 0.158

Row | Sequence | PBM E-score
26 | GGTATACC | 0.214
27 | CCCCAACG | -0.107
28 | ATTCGTTG | 0.215
29 | AGTATCAG | -0.235
30 | AGTACATA | -0.0422
31 | AGCAATCC | -0.121
32 | ATCTCGTG | 0.124
33 | CCATCGTA | 0.44
34 | GCGTTTCA | -0.0903
35 | ATACGTAT | 0.372
36 | CCTCGTGC | 0.0326
37 | AAACTGAC | -0.0907
38 | GATGAGGA | -0.0777
39 | AGACGAAA | 0.196
40 | GACGCCAA | -0.0565
41 | AAGGTAAT | 0.0547
42 | ACCCGTCA | -0.119
43 | ACCGAAGG | 0.0458
44 | TCATGAAA | 0.0303
45 | GAGGTCAA | -0.0747
46 | AAATACTC | -0.0601
47 | CTAACGAC | 0.279
48 | ACGAGCGA | 0.379
49 | CGCTCGGA | 0.163
50 | ATTTTGCA | -0.0911

Row | Sequence | PBM E-score
51 | ACGATTCA | 0.328
52 | ATTCTAAC | -0.125
53 | AGGTACGA | 0.47
54 | ATCATCTA | -0.0847
55 | TTAACGAA | 0.448
56 | TGACGAAA | 0.00712
57 | GACGGTGC | 0.0569
58 | ACGTATCG | 0.22
59 | CTGGCTCC | -0.252
60 | CATATACG | 0.463
61 | CAGTAACA | -0.0459
62 | CCGCATAA | 0.121
63 | CACTTTCA | -0.151
64 | ATACGATG | 0.473
65 | GAACATCA | -0.0243
66 | AAGACTCA | -0.172
67 | CTGTTGGC | -0.209
68 | CCGAACCG | 0.0623
69 | CTTTCGGA | -0.11
70 | ATGTATAC | 0.263
71 | CTCGTTCA | 0.476
72 | AAACGAGC | 0.489
73 | AAACCAAA | 0.118
74 | TCAACGAA | 0.249
75 | CTTAACGC | 0.17

Row | Sequence | PBM E-score
76 | AACGAGTG | 0.414
77 | CTGGTATC | -0.187
78 | GCATACAA | -0.0164
79 | GGCTCGAA | -0.0434
80 | AACATACT | 0.0309
81 | TGAACTCA | -0.00504
82 | AGTTTTCA | -0.0402
83 | CGTATCAG | 0.381
84 | ACACGGGA | -0.129
85 | CTACGAAA | 0.272
86 | CCGAGAAC | 0.117
87 | ATCGAGGA | 0.0976
88 | TAACTCAA | -0.0155
89 | GGATTGTA | 0.107
90 | GATGAAAA | 0.0354
91 | GACGAGAC | 0.0394
92 | CATAAACC | -0.075
93 | CACGAAGA | 0.0935
94 | CCCTTATC | -0.205
95 | AGCGTATC | 0.166
96 | CGTATGAG | 0.415
97 | CTCCTTAC | 0.112
98 | GTGTACGA | 0.479
99 | GTAGTAGA | -0.0548
100 | CGTCGTAA | 0.457

Row | Sequence | PBM E-score
101 | AGGAACGC | 0.114
102 | CTTGCAGA | -0.17
103 | ACATACGG | 0.354
104 | ATTCGTAA | 0.399
105 | ATTATACA | 0.0589
106 | CAATAAGG | -0.351
107 | AATAGCCT | -0.081
108 | GAACCGTA | 0.269
109 | CGTAACGA | 0.374
110 | ACGTTTAT | 0.313
111 | AACATTGT | 0.0538
112 | CACCACCC | -0.124
113 | CGAACAAA | 0.183
114 | CCGGTACG | 0.421
115 | CCGCATAC | 0.197
116 | GCTCGCTA | 0.196
117 | CCCGAGCC | -0.0326
118 | GATACGCA | 0.276
119 | AGCTATAC | 0.309
120 | AAAGAGGT | -0.182
121 | CGTACGAC | 0.449
122 | AACTGTAA | 0.103
123 | GGACATTA | 0.01
124 | CTAAGTTC | -0.0418
125 | CCACCAGA | -0.0981

Row | Sequence | PBM E-score
126 | CATACGGC | 0.383
127 | CGTATGGC | 0.413
128 | GTCTCGTA | 0.456
129 | GTTCTCCA | -0.109
130 | CACGAACA | 0.0853
131 | AGACGAGC | 0.206
132 | GTATCGTA | 0.423
133 | CCTCGTAA | 0.444
134 | CACGAAAC | 0.0525
135 | CCTACGAA | 0.228
136 | CATCCTAC | -0.0778
137 | ACGAGGAG | 0.306
138 | ATTTATAA | 0.0439
139 | AAACGACG | 0.476
140 | ACCCAACA | -0.221
141 | ACGAAACC | 0.267
142 | ATTCACGA | 0.0672
143 | AACGAAGC | 0.408
144 | TTCGTAAA | 0.459
145 | CGCGACCA | 0.116
146 | AAACAGGA | -0.139
147 | ACACGGAG | -0.0181
148 | TATCGCGA | 0.182
149 | AACTATGC | 0.051
150 | CACGAGTC | 0.00415

Row | Sequence | PBM E-score
151 | CGTACGCC | 0.312
152 | ATACATGC | 0.169
153 | AAGGGGGC | 0.0404
154 | AGTTCAGC | -0.205
155 | CTACGATC | 0.288
156 | AATGGAGT | -0.266
157 | AAAAAGTT | -0.0419
158 | AGAATCAG | -0.0805
159 | AGCGATCA | 0.11
160 | ATTGGGAC | -0.218
161 | CGTACCTA | 0.376
162 | CGACGACG | 0.0684
163 | GAACGGTA | 0.283
164 | AAACGAAT | 0.451
165 | GCTTCACA | -0.124
166 | AACGTACA | 0.266
167 | ACCAGTGG | -0.247
168 | CACGTTAA | 0.131
169 | AGACGGTG | -0.109
170 | CCGGTGCA | -0.153
171 | CCCAAGCG | -0.031
172 | AAGGAATT | -0.215
173 | GGTACCCA | -0.0644
